# Screens as filed in PubChem BioAssay.
# FECH inh: inhibitors of human ferrochelatase; P22830; purified FECH, Ni-mesoporphyrin absorbance 550 nm; calls only at 10 µM (by protocol); hit rate 3.3% among 20,000; AID 1671448;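 active = enzyme reaction rate more than 3 SD below the solvent-only control wells on the same plate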;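 note: lower slope than DMSO wells means FECH inhibition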
# Target sequence (P22830 whole entry, looked up): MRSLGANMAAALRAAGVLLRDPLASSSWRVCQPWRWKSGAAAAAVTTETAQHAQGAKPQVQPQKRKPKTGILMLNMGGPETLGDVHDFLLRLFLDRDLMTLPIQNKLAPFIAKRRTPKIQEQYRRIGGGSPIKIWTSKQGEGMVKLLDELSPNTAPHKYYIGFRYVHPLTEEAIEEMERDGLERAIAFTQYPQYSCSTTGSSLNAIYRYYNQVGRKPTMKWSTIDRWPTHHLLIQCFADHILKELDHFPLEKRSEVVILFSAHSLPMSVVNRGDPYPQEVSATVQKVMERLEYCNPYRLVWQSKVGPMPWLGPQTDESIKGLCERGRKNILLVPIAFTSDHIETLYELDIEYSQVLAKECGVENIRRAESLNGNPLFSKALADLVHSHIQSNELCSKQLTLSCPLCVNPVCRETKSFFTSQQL
# An asterisk follows results filed as active; i = inactive; + = active, no number. Only a selection was taken, and hits are over-represented in it overall.
SMILES,FECH inh
Cc1ccc(S(=O)(=O)N(Cc2nc3nc(C)cc(C)n3n2)c2ccccc2)cc1,i
COc1ccccc1NS(=O)(=O)c1ccc2c(c1)CCN2C(=O)CCC(=O)N1CCCCCC1,i
COc1ccc(NC(=O)CN2CCN(Cc3ccccc3C)S2(=O)=O)cc1OC,+
COc1ccc(S(N)(=O)=O)cc1-c1noc(C(C)(C)C)n1,i
CCn1c(=O)n(CCOc2ccc(F)cc2)c(=O)c2cnc(-c3ccc(Cl)cc3)nc21,+
Cc1nc2nc[nH]n2c(=O)c1NC(=O)Nc1cccc(C(F)(F)F)c1,i
CCc1ccccc1NC(=O)CCN1CCN(S(=O)(=O)N2CCCC2)CC1,i
CCC/C=C/c1cc(C)cnc1-n1cnnc1,i
COc1ccc(CNc2nc3nc(CN4CCOCC4)cc(=O)n3[nH]2)cc1,+
COc1cc(OC)c(NC(=O)CN2CCCN(Cc3ccccc3)S2(=O)=O)cc1Cl,+
Cc1ccc(NC(=O)CN2CCN(Cc3ccccc3C)S2(=O)=O)c(C)c1,+
CN(Cc1cccc(C(=O)Nc2nccs2)c1)Cc1cnccn1,+
NS(=O)(=O)c1ccc(CCNC(=O)CCn2cnc3c([nH]c4ccccc43)c2=O)cc1,+
Cc1ccc(NCc2nc3nc(C(C)C)cc(=O)n3[nH]2)cc1Cl,+
CCCc1c(C)nc2ncnn2c1Sc1ccc(NS(=O)(=O)c2cccc(Cl)c2)cc1,i
COc1ccc(C2C=C(c3ccccc3)Nc3nc(NS(=O)(=O)c4ccc(C)cc4)nn32)cc1 (configuration not stated),i
CC(=O)Nc1nc2n(n1)C(c1c(F)cccc1Cl)C=C(c1ccccc1)N2 (configuration not stated),+
CC(C)c1nccc(C(=O)N(C)CC2CCCCO2)n1 (configuration not stated),i
CC1CCC(NS(=O)(=O)c2ccc3c(c2)CCN3C(=O)CCC(=O)N2CCCC2)CC1 (configuration not stated),i
CCOC(=O)Cc1ccc(NC(=O)Nc2ccc(Sc3c(CC)c(C)nc4ncnn34)cc2)cc1,i
COc1ccc(CCNC(=O)CCc2c(C)nn(-c3cc(N4CCCC4)ncn3)c2C)cc1OC,i
Cc1cc(C)n2nc(CN(C(=O)CC(C)C)c3ccccc3)nc2n1,i
CCc1nc(OCC(=O)NCc2ccc(SC)cc2)c2c(C)c(C)oc2n1,i
CN1CCN(C(=O)c2ccc3oc(=O)n(Cc4ccccc4)c3c2)CC1,i
O=C(Nc1nc2n(n1)C(c1ccc(F)cc1)C=C(c1ccc(Cl)cc1)N2)c1ccco1 (configuration not stated),i
SMILES,FECH inh
CC(C)Oc1ccc(CNC(=O)CN2C(=O)CN(C)C(=O)c3ccccc32)cc1,i
O=C(Nc1ccccc1C(F)(F)F)c1nc(N2CCOCC2)c2oc3ccccc3c2n1,i
Cc1ccc(-c2nc3cccnc3n2CCNS(=O)(=O)c2c(C)cc(C)cc2C)cc1,i
COc1ccc(NC(=O)Cn2c(C(=O)OC(C)C)cc3ccsc32)cc1,i
COc1ccc(NC(=O)CN2CCCN(Cc3ccccc3Cl)S2(=O)=O)cc1Cl,+
CCc1c(C)nc2ncnn2c1Sc1ccccc1NC(=O)COc1ccc(C)cc1,i
CCCNC(=O)c1[nH]cnc1C(=O)NCCc1c[nH]c2ccccc12,i
CN(C)S(=O)(=O)NCCn1c(C(F)(F)F)nc2cccnc21,i
Cc1ccn2c(=O)cc(COc3cccc(NC(=O)c4ccccc4C)c3)nc2c1,i
O=c1cc(CNc2ccc(Br)cc2)nc2nc(NCc3ccccc3)[nH]n12,i
CC(=O)c1cccc(Nc2cc(C)nc3nc(-c4cccnc4)nn23)c1,i
Cc1noc(C)c1S(=O)(=O)NCc1nc2cccnc2n1C1CCCCC1,i
O=c1c2c(nc3nc(CNc4ccccc4Cl)[nH]n13)CCC2,i
COCc1nc(CNC2CCCC(C)(C)C2)no1 (configuration not stated),i
Cc1ccc(C)c(NC(=O)CN2CCN(Cc3ccccc3Cl)S2(=O)=O)c1,i
COc1ccc(CNC(=O)c2cc(-c3ccc(OC)c(S(N)(=O)=O)c3)n[nH]2)cc1,i
Cc1ccc(/C=C/c2onc(C)c2S(=O)(=O)N2CCCC(C(=O)Nc3ccc(S(N)(=O)=O)cc3)C2)cc1 (configuration not stated),i
CC(C)c1ccc(NC(=O)c2ccc3c(c2)NC(=O)C2CCCCN32)cc1 (configuration not stated),i
O=C(CN1CCN(Cc2ccc(F)cc2Cl)S1(=O)=O)NCc1ccccc1Cl,+
CCc1c(C)nc2ncnn2c1Sc1ccccc1NC(=O)c1cccc(F)c1,i
CC(C)Cc1ccc(S(=O)(=O)NCc2nc3cccnc3n2C)cc1,i
Cc1ccc(C(=O)CN(c2nc3nc(C)cc(C)n3n2)S(=O)(=O)c2ccc(C)cc2)cc1,i
CCCn1cnc2nc(CSc3ccccc3NC(=O)c3cccc(Br)c3)cc(=O)n21,+
CCOc1ccc(CC(=O)Nc2cc(C)nn2-c2ncnc3c2cnn3-c2cccc(Cl)c2)cc1,i
Cc1ccc(C)c(Nc2c(-c3ccc4c(c3)CCCC4)c(=O)c2=O)c1,+
SMILES,FECH inh
Cc1ccccc1-c1nc2nc(CNc3cccc(C)c3C)cc(=O)n2[nH]1,i
CCc1nc2cccnc2n1C1CCN(S(=O)(=O)c2ccc(C)cc2C)CC1,i
CC(C)OCCCNC(=O)c1ccc(CN2C(=O)CCn3nc(-c4ccccc4)cc32)cc1,i
CC(C)c1nccc(CN(C)C(C)C(=O)N(C)C)n1 (configuration not stated),i
O=S(=O)(NCc1nc2cccnc2n1C1CCCCC1)c1ccc(Cl)cc1,i
Cc1cccc(C(NC(=O)C(=O)Nc2cc(C)on2)c2cccs2)c1 (configuration not stated),i
CSc1nnc(CC2CCN(C/C=C/c3ccco3)CC2)n1C,i
CCCc1cc(Sc2ccc(NC(=O)Nc3ccc(C)cc3)cc2)n2ncnc2n1,i
C/C=C(\C)CN1CCC(OCc2cccnc2)CC1,i
O=C(CN1c2ccc(Br)cc2-c2ccccc2S1(=O)=O)Nc1ccc(F)cc1F,i
FC(F)Sc1ccc(Nc2nc(N3CCOCC3)nc3c2cnn3-c2ccccc2)cc1,+
Cc1ccc(C2=CC(c3c(F)cccc3Cl)n3nc(NC(=O)CCc4ccccc4)nc3N2)cc1 (configuration not stated),i
CCc1c(C)nc2ncnn2c1Sc1ccccc1NC(=O)c1cccc(C)c1,i
COc1cccc(-c2[nH]ncc2C(=O)N2CCC3(CCNC(=O)CC3)CC2)c1,i
Cc1ccccc1-c1nc2nc(CNc3ccccc3F)cc(=O)n2[nH]1,+
CCc1nc2nc(C)[nH]n2c(=O)c1NC(=O)Nc1ccccc1F,i
CN1C(=O)c2ccccc2Sc2cc(-c3noc(COc4ccc(F)cc4)n3)ccc21,i
Cc1cc(N(C)C)nc(N2CCN(S(=O)(=O)c3ccc(Oc4ccccc4)cc3)CC2)n1,i
COc1ccc(-n2ccnc2CN2CCCC(Cn3ccnc3)C2)cc1 (configuration not stated),i
COc1ccccc1CNC(=O)c1[nH]cnc1C(=O)NCCc1c[nH]c2ccccc12,i
CCCOCCN1CCN(c2cc(N3CCCC3)nc(N)n2)CC1,i
Cc1ccc(N2C(=O)CCS2(=O)=O)cc1S(=O)(=O)Nc1ccccc1Br,i
O=c1c(Nc2ccc(Cl)cc2)c(-c2ccc3c(c2)CCCC3)c1=O,i
COc1ccc(NC(=O)CN2CCCN(Cc3ccccc3)S2(=O)=O)c(OC)c1,i
Cc1ccc(N(Cc2nc3nc(C)c(Cl)c(C)n3n2)C(=O)c2cccc(C)c2)cc1,i
CS(=O)(=O)NC1CCN(C(=O)CCC(=O)NC2CCCC2)CC1,i
